CYP2C19 activ: activators of human cytochrome P450 2C19 | activation factor at 5 µM | 96,000 tested, under 10 active | recombinant CYP2C19, luciferin-H EGE luminescence; stronger effect = higher value; 0 = fully inhibited enzyme, 1 = untreated enzyme;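 active = activation factor of at least 2 at 5 µM in the primary screen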
CYP2C9 act: activators of human CYP2C9; activation factor at 5 µM; recombinant CYP2C9, luciferin-H conversion, luminescence; stronger effect = higher value; factor 1 = untreated enzyme, 0 = blocked; 1.4% of 96,000 active;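 active = activation factor of 2 or more for CYP2C9 at a 5 µM dose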
Target sequence (P11712 whole entry, looked up): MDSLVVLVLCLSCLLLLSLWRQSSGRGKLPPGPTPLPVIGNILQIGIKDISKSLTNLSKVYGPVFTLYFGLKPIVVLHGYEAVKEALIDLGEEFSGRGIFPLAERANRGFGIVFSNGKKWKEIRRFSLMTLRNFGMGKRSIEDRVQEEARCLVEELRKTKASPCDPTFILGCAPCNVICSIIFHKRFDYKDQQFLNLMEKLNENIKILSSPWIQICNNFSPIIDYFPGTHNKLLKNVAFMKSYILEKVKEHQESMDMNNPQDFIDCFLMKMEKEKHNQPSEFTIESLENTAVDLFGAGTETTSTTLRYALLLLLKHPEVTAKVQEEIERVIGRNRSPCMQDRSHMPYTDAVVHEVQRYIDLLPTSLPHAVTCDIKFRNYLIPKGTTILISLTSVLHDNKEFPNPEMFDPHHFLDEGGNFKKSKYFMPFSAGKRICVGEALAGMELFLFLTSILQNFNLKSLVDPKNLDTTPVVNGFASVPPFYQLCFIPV
PLK1 PBD inh: blocks phosphopeptide binding to human Plk1 polo box domain; P53350; Plk1 PBD phosphopeptide binding, fluorescence polarization; inhibition, %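 (tested at about 20 µM)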; 0.13% of 97,000 active; in the data active = inhibition above about 34%, passing the limit was not always enough
PLK1 kinase inh: blocks human PLK1 kinase activity; recombinant PLK1 kinase, TR-FRET peptide phosphorylation; AID 619; P53350; 0.53% of 97,000 active; inhibition, % at 10 µM;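 active = inhibition of 50% or more in the single-concentration screen; inactive = inhibition below 50%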
CYP2C9 inh: blocks human cytochrome P450 2C9; AID 777; P11712; 20% of 96,000 active; inhibition, % at 5 µM; CYP2C9 Supersomes, luciferin-H conversion, luminescence;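 active = blocking of liver enzyme CYP2C9 beyond about 50% at 5 µM, limit read from the data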
CYP2C19 inh: human CYP2C19 inhibition; inhibition, % at 5 µM; 21% of 96,000 active; CYP2C19 Supersomes, luciferin-H EGE luminescence, 30 min; P33261; AID 778;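 active = CYP2C19 inhibition above a set limit at 5 µM in the primary screen, cut at about 50% in these data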
Hits are given with their value; 0 = inactive; - = no result given. Most compounds without a hit are left out; they make up all but 28% or so of the library.

SMILES	CYP2C19 activ	CYP2C9 act	PLK1 PBD inh	PLK1 kinase inh	CYP2C9 inh	CYP2C19 inh
Cc1nn(Cc2ccccc2)c(=O)n1N(C)c1ncc(C(F)(F)F)cc1Cl	0	0	0	0	0	67
COc1ccccc1CNC(=O)c1ccc(S(=O)(=O)N(C)C)cc1	0	0	0	0	0	73
NC(=O)C1CCN(C(c2ccccc2)c2nnnn2C2CCCC2)CC1 (stereo not given)	-	-	0	0	-	-
CCOC(=O)NCCc1ccc(OC)cc1	0	0	-	-	64	83
CCCC(=O)N(c1ccc2oc(=O)sc2c1)S(=O)(=O)c1ccccc1	0	0	0	0	0	0
COc1cc(OC)cc(C(=O)N[C@H](C(=O)OCC(=O)c2ccc3c(c2)NC(=O)CO3)C(C)C)c1	0	0	0	0	0	0
Cc1ccccc1-n1nc(C)c2cc(C(=O)NCc3cccnc3)sc21	0	0	0	0	55	0
COc1cc(NC(=S)N2CCN(C(c3ccccc3)c3ccccc3)CC2)cc(OC)c1	0	0	0	0	0	0
c1ccc(CCn2c(C3CC3)nc3ccccc32)cc1	0	0	0	0	66	98
COc1ccc(Nc2ncc3c(n2)CC(c2ccc(OC)cc2)CC3=O)cc1 (stereo not given)	0	0	0	0	0	0
CC(NC(=O)c1ccco1)C(=O)OCc1cccc(Cl)c1 (stereo not given)	0	0	0	0	0	0
COc1ccc(S(=O)(=O)N(CCc2ccccc2)CC(=O)O)cc1C	0	0	0	0	73	62
CC(C)CC(=O)N1CCN(Cc2cccc(F)c2)CC1	0	0	0	0	0	59
COc1ccccc1OCCCOc1ccc([N+](=O)[O-])cc1Cl	0	0	0	0	0	0
CC1=C(C(=O)OCC(C)C)C(c2cc3c(cc2Br)OCO3)NC(=O)N1C (stereo not given)	0	0	0	0	72	84
CC(=O)N1CCCc2cc(S(=O)(=O)NC(C(=O)NCc3ccc(C)cc3)C(C)C)ccc21 (stereo not given)	0	0	0	0	0	0
CC(CN(C)Cc1ccccc1)OC(=O)C1COc2ccccc2O1 (stereo not given)	0	0	0	62	0	0
Cc1ccc(NCC(=O)N/N=C/c2ccc(OC(=O)c3ccco3)cc2)cc1	0	0	0	0	0	0
CN(C1CCCCC1)S(=O)(=O)c1ccc2c(c1)c(=O)c(C(=O)NCCCN1CCCC1)cn2C	0	0	0	59	0	0
CCCOc1ccc(C(=O)Nc2ccccc2[N+](=O)[O-])cc1	-	-	0	0	-	-
Cc1ccccc1NC(=O)c1ccc(-n2cncn2)nc1	0	0	0	0	85	99
Cc1nnsc1NC(=O)OCc1ccccc1Cl	0	0	0	0	0	76
CNCCCNCc1ccc(SC)cc1	0	0	0	0	0	0
Cc1ccccc1-c1nc(CS(=O)CC(=O)NCCCN(C)c2ccccc2)c(C)o1 (stereo not given)	0	0	0	0	0	0
C=CCn1c(SCC(=O)Nc2ccc(C(=O)OCC)cc2)nnc1-c1cccs1	0	0	-	-	0	0
SMILES	CYP2C19 activ	CYP2C9 act	PLK1 PBD inh	PLK1 kinase inh	CYP2C9 inh	CYP2C19 inh
O=C(NC(Cc1ccccc1)c1ccc2c(c1)OCCCO2)c1ccccc1 (stereo not given)	0	0	0	0	65	0
COC(=O)COc1nc(C)c2c(c1C#N)CC(C)(C)OC2	0	0	-	-	0	0
COC(C(=O)Nc1ccccc1F)c1ccccc1 (stereo not given)	0	0	0	0	0	66
CCCCCCN=C(C)C1=C(O)C(C(=O)OC)C(C)(C)CC1=O (stereo not given)	0	0	0	0	0	0
COc1ccc(Cn2nnnc2C(c2ccccc2)N2CCN(C3CCCC3)CC2)cc1 (stereo not given)	0	0	-	-	0	78
CCc1nc(SCC(=O)NCc2ccccc2)c2c(=O)n(C)c(=O)n(C)c2n1	0	0	0	0	0	0
Cc1noc(C)c1C(=O)OCC(=O)Nc1cc(Cl)ccc1Oc1ccccc1	0	0	0	0	63	0
COc1ccc(-c2csc(N(CC3CCCO3)C(=O)c3ccco3)n2)cc1 (stereo not given)	0	0	0	0	0	0
Cc1ccc2nc(NC(=O)CCNS(=O)(=O)c3cccs3)sc2c1	0	0	-	-	0	0
CCOC(=O)CC(C#N)c1c[nH]c2ccccc12 (stereo not given)	0	0	0	0	0	70
Cc1ccccc1C1=NC(c2ccc(F)cc2F)ON1 (stereo not given)	0	0	0	0	0	0
O=C(Nc1ccccc1)C1CC=CCC1C(=O)OCC1CCCO1 (stereo not given)	0	0	0	0	0	0
CCOC(=O)c1[nH]c(C)c(C(=O)NCc2ccc(C)cc2)c1C	0	0	0	0	0	0
C=CCOC(=O)C1=C(C)NC(=S)NC1/C=C/c1ccccc1 (stereo not given)	0	0	0	0	65	60
Clc1ccc(C2=CSC3=NCCN23)cc1Cl	0	0	0	0	0	71
Cc1oc(/N=C/c2ccc(Cl)cc2Cl)c(C#N)c1C	0	0	-	-	0	71
Cc1nc2ccccc2c(=O)n1NC(=O)c1ccco1	-	-	0	0	-	-
O=C(Cn1nc(C(F)(F)F)c2c1CCCC2)NCCN1CCOCC1	0	0	0	0	0	63.8
CCSc1nc(N)c2c3c(sc2n1)CCC3	0	0	0	0	0	96
COc1ccc(C2C(C#N)=C(N)Oc3n[nH]c(C)c32)cc1Cn1cc([N+](=O)[O-])cn1 (stereo not given)	0	0	0	0	67	0
c1ccc(CCc2nc(-c3cccnc3)no2)cc1	0	0	0	0	0	85.7
Clc1ccccc1OCc1nc(-c2ccncc2)no1	0	0	0	0	98	98
CCOc1ccc2nc(NC(NC(C)=O)(C(=O)OC)C(F)(F)F)sc2c1 (stereo not given)	0	0	-	-	0	57.8
O=C(NCC1CCCO1)c1nc2c(nnn2Cc2ccc(F)cc2)c(=O)[nH]1 (stereo not given)	0	0	-	-	0	0
COc1ccc(C2N(c3cc(Cl)ccc3OC)C(=O)C3CCCN32)c(OC)c1 (stereo not given)	0	0	0	0	0	0
SMILES	CYP2C19 activ	CYP2C9 act	PLK1 PBD inh	PLK1 kinase inh	CYP2C9 inh	CYP2C19 inh
Cc1cc(C(=O)CSc2nnc(-c3cccs3)n2Cc2ccccc2)c(C)n1C	0	0	0	0	0	0
C=CCNC(=O)C1CC(=O)N(c2ccc(OCC(=O)Nc3ccccc3)cc2)C1 (stereo not given)	0	0	0	0	55	0
Cc1[nH]c(=O)[nH]c(=O)c1CSc1nnc(CCCCCNC(=O)OC(C)(C)C)o1	0	0	0	0	0	0
CCS(=O)(=O)N1CCC(C(=O)c2ccc(Cl)cc2)CC1	-	-	0	0	-	-
Cc1nc(C(F)(F)F)c(C(=O)NC(=O)Nc2ccccc2)s1	0	0	0	0	0	0
O=C(O)CNC(=O)c1ccc(S(=O)(=O)N2CCOCC2)cc1	0	0	0	0	0	0

Screens deposited in PubChem BioAssay by several laboratories.
